Drawing on PubChem BioAssay, this text covers composite z-score and z-score for five molecules.

In assay [1] the test system is PRMT1 (protein arginine N-methyltransferase 1). The assay is described as follows: PRMT1 binders on small-molecule microarrays, primary screen, biochemical, small-molecule microarray, 635 nm fluorescence (AID 1088).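 Also: binding of Prmt1 protein to compounds spotted on small-molecule microarray slides.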 Particulars: small-molecule microarray binding, higher = more signal.
The nature of assay [2]: yeast growth modulation, basal conditions, primary screen, YJM789 clinical isolate, OD600, 24 h (AID 1089).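 Also: growth of clinical yeast isolate S. cerevisiae YJM 789 seeded 1000 cells per well; test concentration not given here.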 The note with it: S. cerevisiae YJM789 growth, higher = more signal, called active from +8 up or from −8 down.
Assay [3] in a line: fission yeast growth modulation, primary screen, strain 972, OD600, 24 h, no modulator (AID 1090).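 Also: basal condition with compound alone and no growth modifier present; test concentration not given here.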 The note with it: S. pombe 972 growth, higher = more signal, called active from +8 up or from −8 down.
The nature of assay [4]: S. cerevisiae growth modulation with rapamycin, primary screen, strain BY4716, OD600, 96 h (AID 1091). Also: test concentration not given here. Particulars: higher = more signal, called active from +8 up or from −8 down.
Assay [5] has as its target Torsin-1A-interacting protein 2 (Homo sapiens) (UniProt Q8NFQ8). The assay is described as follows: LULL1 binders on small-molecule microarray, primary screen, cell lysate, human LULL1 lysate, 635/667 nm fluorescence (AID 1092).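 Also: probe is lysate of COS7 cells overexpressing human LULL1; score merges per-feature 667 nm fluorescence with signal-to-noise.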 The note with it: hLULL1 lysate binding, 635 nm fluorescence, higher = more signal.
The nature of assay [6]: E. coli growth modulation, two-sided OD650, primary screen, E. coli filamentation project, strain DRC41, 24 h (AID 1093).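 Also: MC1000 strain lacking acrAB efflux and sulA so SOS filamentation is blocked; test concentration not given here.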 Particulars: OD650, 24 h, higher = more signal, called active from +8 up or from −8 down.
Assay [7] is described as follows: small-molecule microarray binders of probe aLefty2, primary screen, biochemical, biotinylated probe, 635/667 nm fluorescence (AID 1094).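 Also: score merges spot fluorescence near 667 nm with spot signal-to-noise ratio.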 Particulars: higher = more signal.
The subject of assay [8] is Noggin (protein binding on small-molecule microarray). The assay is described as follows: Noggin binders on small-molecule microarray, primary screen, biochemical, 635/667 nm fluorescence (AID 1095).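 Also: score merges 667 nm feature fluorescence with signal to noise over triplicate slides.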 Particulars: 635 nm fluorescence, higher = more signal.
The target of assay [9] is Neurogenic locus notch homolog protein 3 (Homo sapiens) (UniProt Q9UM47). The assay is described as follows: NOTCH3 binders on small-molecule microarray, primary screen, biochemical, 635/667 nm fluorescence (AID 1096). Particulars: NOTCH3 binding, 635 nm fluorescence, higher = more signal.
Chain of Neurogenic locus notch homolog protein 3 (Homo sapiens) (Q9UM47 whole entry, looked up): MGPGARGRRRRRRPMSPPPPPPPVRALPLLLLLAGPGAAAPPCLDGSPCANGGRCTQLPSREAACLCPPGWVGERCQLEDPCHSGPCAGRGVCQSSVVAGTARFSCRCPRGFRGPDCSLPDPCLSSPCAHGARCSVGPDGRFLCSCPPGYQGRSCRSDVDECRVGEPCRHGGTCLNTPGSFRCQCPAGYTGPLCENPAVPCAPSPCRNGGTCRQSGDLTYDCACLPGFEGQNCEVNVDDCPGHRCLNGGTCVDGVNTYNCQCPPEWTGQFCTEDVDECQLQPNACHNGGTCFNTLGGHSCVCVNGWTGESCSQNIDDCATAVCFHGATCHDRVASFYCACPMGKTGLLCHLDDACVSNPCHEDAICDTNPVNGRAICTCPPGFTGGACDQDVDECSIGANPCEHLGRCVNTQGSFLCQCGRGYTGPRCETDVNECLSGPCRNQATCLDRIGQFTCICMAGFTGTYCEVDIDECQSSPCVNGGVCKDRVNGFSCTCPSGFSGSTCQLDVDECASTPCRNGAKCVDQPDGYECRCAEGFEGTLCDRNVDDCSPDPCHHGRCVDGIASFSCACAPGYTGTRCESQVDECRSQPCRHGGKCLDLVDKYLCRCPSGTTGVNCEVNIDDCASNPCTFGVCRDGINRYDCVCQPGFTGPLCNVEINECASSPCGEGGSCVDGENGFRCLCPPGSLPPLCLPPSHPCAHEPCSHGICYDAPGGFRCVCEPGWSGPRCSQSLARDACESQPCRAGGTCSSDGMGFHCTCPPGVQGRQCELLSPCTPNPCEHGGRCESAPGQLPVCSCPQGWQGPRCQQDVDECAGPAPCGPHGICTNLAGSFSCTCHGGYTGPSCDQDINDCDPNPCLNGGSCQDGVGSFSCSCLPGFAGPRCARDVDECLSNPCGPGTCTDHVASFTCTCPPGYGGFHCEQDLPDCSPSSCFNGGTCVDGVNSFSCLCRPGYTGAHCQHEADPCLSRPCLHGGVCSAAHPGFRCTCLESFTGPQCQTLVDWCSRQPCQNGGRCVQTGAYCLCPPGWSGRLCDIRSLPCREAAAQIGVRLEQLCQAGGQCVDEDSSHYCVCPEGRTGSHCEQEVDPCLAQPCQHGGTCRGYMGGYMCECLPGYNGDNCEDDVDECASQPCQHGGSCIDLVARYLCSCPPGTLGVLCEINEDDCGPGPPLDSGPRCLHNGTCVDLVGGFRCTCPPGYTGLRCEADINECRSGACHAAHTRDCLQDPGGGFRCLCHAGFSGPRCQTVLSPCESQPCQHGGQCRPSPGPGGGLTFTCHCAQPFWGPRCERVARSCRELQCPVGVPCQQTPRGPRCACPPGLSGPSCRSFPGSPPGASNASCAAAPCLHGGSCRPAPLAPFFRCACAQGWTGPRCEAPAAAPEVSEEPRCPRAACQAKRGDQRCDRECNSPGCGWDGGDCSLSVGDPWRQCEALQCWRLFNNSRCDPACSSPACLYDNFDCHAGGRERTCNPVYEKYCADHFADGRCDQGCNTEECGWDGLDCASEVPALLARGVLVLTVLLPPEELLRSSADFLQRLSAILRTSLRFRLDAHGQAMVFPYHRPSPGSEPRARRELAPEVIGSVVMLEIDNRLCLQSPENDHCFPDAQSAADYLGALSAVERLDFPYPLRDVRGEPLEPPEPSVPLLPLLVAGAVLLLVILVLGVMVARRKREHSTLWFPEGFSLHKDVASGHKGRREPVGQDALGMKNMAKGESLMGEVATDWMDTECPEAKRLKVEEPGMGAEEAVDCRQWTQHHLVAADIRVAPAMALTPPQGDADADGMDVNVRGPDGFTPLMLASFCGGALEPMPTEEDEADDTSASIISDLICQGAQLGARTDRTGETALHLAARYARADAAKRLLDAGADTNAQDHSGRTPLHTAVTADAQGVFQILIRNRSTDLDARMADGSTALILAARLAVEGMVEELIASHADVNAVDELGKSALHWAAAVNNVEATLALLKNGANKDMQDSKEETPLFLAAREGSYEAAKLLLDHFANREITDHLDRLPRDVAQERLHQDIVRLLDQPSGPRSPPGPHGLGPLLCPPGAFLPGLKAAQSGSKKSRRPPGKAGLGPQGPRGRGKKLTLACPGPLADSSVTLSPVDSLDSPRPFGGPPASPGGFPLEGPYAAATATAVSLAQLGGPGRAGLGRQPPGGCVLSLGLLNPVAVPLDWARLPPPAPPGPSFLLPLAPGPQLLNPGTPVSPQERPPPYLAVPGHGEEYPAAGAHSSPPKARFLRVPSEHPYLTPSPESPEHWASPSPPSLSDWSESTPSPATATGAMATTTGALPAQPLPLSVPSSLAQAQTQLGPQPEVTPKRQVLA
Assay [10] can be described thus: small-molecule microarray binders of probe aEGFR, primary screen, biochemical, biotinylated probe, 635/667 nm fluorescence (AID 1097).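 Also: probe is a biotinylated anti-EGFR antibody binding compounds printed on slides; score combines fluorescence near 667 nm and signal to noise of each spot.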 The note with it: higher = more signal.
Assay [11] deals with Plasmodium falciparum Sir2 (PF13_0152, Sir2A). The assay is described as follows: pfSir2 binders on small-molecule microarrays, primary screen, biochemical, small-molecule microarray, 635 nm fluorescence (AID 1098).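 Also: score merges spot fluorescence intensity with its signal-to-noise ratio.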 Particulars: small-molecule microarray binding, fluorescence 635 nm; higher = more signal.
The nature of assay [12]: small-molecule microarray binders of probe aDKK1, primary screen, biochemical, biotinylated probe, 635/667 nm fluorescence (AID 1099).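 Also: score merges 667nm spot fluorescence with signal to noise across triplicate slides; reference of the scale not given here.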 Particulars: higher = more signal.
Assay [13] is described as follows: small-molecule microarray binders of probe aCHRDL2, primary screen, biochemical, biotinylated probe, 635/667 nm fluorescence (AID 1100). The note with it: higher = more signal.
A short description of assay [14]: splicing luciferase reporter signal modulators, primary screen, spliceosome inhibition project, cell-based, HEK293, splice +/- reporter (AID 1101).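 Also: HEK293 cells carrying a splicing-competent luciferase reporter gene; test concentration not given here.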 Particulars: luminescence, 24 h, higher = more signal, called active from +8 up or from −8 down.
For assay [15], the target named is Fibroblast growth factor 10 (Homo sapiens) (UniProt O15520). The assay is described as follows: FGF10 binders on small-molecule microarrays, primary screen, biochemical, small-molecule microarray, 635 nm fluorescence (AID 1102). Particulars: FGF10 binding, fluorescence 635 nm, higher = more signal.
Chain of Fibroblast growth factor 10 (Homo sapiens) (O15520 whole entry, looked up): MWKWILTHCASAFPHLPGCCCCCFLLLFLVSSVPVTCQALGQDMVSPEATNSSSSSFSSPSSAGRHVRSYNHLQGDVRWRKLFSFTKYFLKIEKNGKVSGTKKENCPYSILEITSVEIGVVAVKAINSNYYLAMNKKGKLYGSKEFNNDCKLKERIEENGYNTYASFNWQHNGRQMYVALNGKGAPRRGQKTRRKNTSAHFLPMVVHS
Assay [16] concerns glycogen synthase kinase-3 (GSK3A per assay name; protocol says GSK3B). Kind of assay: GSK3 binders on small-molecule microarrays, primary screen, biochemical, small-molecule microarray, 635 nm fluorescence, GSK3A (AID 1103). Also: the record names both GSK3A and GSK3B. Particulars: small-molecule microarray binding, fluorescence 635 nm; higher = more signal.
For assay [17], the target named is Epidermal growth factor receptor (Homo sapiens) (UniProt P00533). The assay is described as follows: EGFR binders on small-molecule microarrays, primary screen, biochemical, small-molecule microarray, 635 nm fluorescence (AID 1104).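 Also: score merges 667 nm emission intensity with spot signal to noise over triplicate slides.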 Particulars: EGFR binding, higher = more signal.
Chain of Epidermal growth factor receptor (Homo sapiens) (P00533 whole entry, looked up): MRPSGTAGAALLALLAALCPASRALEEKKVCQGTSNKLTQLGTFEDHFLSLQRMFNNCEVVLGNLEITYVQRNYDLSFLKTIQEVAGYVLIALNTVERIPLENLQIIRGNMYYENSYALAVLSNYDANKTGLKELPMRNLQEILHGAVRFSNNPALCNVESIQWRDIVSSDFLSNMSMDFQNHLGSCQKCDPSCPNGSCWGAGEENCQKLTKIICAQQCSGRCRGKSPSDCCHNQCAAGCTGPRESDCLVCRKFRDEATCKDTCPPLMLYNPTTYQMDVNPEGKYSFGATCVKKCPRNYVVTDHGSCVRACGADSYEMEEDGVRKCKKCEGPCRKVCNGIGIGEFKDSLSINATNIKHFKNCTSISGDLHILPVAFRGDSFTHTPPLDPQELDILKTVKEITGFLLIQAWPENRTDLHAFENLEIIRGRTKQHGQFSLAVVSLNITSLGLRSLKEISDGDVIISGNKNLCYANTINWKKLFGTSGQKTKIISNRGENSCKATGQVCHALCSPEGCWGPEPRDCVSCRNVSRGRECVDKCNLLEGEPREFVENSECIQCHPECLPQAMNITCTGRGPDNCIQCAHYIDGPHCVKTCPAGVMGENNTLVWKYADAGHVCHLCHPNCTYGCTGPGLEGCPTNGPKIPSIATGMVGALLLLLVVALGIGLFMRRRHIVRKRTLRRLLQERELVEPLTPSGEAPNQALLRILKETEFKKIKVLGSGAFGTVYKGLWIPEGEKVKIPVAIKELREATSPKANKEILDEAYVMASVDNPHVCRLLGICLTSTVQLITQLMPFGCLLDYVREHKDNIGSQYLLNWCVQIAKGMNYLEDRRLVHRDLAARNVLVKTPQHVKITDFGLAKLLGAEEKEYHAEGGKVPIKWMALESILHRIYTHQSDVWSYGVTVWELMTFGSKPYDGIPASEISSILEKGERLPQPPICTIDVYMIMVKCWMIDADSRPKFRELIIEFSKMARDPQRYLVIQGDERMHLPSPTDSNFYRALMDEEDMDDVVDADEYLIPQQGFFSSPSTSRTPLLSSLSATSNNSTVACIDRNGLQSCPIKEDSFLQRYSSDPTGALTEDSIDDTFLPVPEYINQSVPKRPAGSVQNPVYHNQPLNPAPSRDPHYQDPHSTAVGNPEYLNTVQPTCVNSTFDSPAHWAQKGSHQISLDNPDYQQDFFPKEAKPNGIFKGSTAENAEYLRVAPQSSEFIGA
Assay [18] has as its target Follistatin-related protein 3 (Homo sapiens) (UniProt O95633). Kind of assay: FSTL3 binders on small-molecule microarrays, primary screen, biochemical, small-molecule microarray, 635 nm fluorescence (AID 1105).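 Also: score merges emission near 667 nm and signal to noise per printed spot across three slides.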 The note with it: FSTL3 binding, higher = more signal.
The target of assay [19] is Dickkopf-related protein 1 (Homo sapiens) (UniProt O94907). The assay is described as follows: DKK1 binders on small-molecule microarrays, primary screen, biochemical, small-molecule microarray, 635 nm fluorescence scan (AID 1106).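 Also: score merges emission near 667 nm with signal to noise over three replicate slides.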 Particulars: DKK1 binding, higher = more signal.
Chain of Dickkopf-related protein 1 (Homo sapiens) (O94907 whole entry, looked up): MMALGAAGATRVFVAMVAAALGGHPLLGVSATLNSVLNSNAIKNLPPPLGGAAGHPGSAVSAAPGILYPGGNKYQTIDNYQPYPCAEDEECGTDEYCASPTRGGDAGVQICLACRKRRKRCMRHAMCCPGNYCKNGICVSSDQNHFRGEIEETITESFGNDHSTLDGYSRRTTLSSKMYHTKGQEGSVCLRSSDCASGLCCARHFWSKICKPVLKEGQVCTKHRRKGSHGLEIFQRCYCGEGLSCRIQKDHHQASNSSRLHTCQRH
Assay [20] deals with Inhibin beta A chain (activin A). The assay is described as follows: INHBA (activin A) binders on microarrays, primary screen, biochemical, small-molecule microarray, 635 nm fluorescence scan (AID 1107).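 Also: mouse activin A protein probed at 4.33 µg/mL on printed slides; score merges bound-protein fluorescence near 667 nm with spot signal-to-noise.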 The note with it: small-molecule microarray binding, higher = more signal.

Structures are written as SMILES. The source made the active and inactive calls.

Chain of Torsin-1A-interacting protein 2 (Homo sapiens) (Q8NFQ8 whole entry, looked up): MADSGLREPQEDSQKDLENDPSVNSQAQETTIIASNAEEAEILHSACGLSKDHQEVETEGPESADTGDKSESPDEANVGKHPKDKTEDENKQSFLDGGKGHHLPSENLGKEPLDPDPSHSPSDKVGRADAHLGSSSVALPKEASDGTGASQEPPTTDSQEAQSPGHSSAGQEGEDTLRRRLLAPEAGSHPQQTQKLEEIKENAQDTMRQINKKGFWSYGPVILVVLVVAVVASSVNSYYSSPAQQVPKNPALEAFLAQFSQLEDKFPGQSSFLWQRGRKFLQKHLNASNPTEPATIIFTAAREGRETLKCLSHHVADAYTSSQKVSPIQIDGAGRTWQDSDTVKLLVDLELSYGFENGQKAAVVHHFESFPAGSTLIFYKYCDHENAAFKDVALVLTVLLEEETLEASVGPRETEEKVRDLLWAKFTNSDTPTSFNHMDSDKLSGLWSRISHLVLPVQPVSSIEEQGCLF
Chain of Follistatin-related protein 3 (Homo sapiens) (O95633 whole entry, looked up): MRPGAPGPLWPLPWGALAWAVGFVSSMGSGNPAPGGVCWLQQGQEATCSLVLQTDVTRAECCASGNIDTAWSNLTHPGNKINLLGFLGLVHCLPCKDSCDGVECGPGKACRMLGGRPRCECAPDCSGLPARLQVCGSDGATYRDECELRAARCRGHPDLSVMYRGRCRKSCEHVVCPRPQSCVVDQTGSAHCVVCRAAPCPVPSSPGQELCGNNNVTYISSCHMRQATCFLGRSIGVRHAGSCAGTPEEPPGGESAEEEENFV

Turning to `COc1cc2c(cc1O)C(C)N(Cc1cc3c(cc1Br)OCO3)CC2` (stereo not given), the composite z-score is -0.285 in [1]; 0.169 in [5]; 0 in [7]; -1.03 in assay [8]; -0.53 in assay [9]; -0.0594 in assay [10]. For the same molecule, the composite z-score in [11] was 1; in assay [12] it was 0.623; in [13] it was 0.749; in assay [15], -0.0175; in assay [16], -1.11; in assay [17], -0.277. Besides, the composite z-score was -0.475 in assay [18], -0.165 in [19] and 0.561 in [20]. Also, the z-score in [2] is 0.406 (inactive); in assay [3], -10.1 (active); in assay [4], -1.35 (inactive); in assay [6], -0.471 (inactive); in assay [14], -0.363 (inactive).
Take `CN(C)C(=O)[C@]1(CCC(=O)OC(C)(C)C)N=C(c2ccc(OCCCO)cc2)O[C@@H]1c1ccccc1`: the composite z-score is 0.637 in assay [1]; 3.56 in assay [5]; 0.0601 in assay [7]; -0.674 in assay [8]; -0.301 in [9]; 0.625 in assay [10]. Moreover, the composite z-score in assay [11] was 0.11; in assay [12], 0.937; in assay [13], 1.01; in [15], 0.617; in assay [16], 1.11; in [17] it was -0.0133. The composite z-score was 0.011 in assay [18], -0.136 in assay [19] and 0.12 in assay [20]. Besides, the z-score was 0.182 (inactive) in assay [2]; -0.993 (inactive) in assay [3]; -0.273 (inactive) in assay [4]; 1.27 (inactive) in [6]; -0.403 (inactive) in assay [14].
Consider `COc1ccc([Si](C)(C)[C@H]2[C@H](CCO)O[C@@]3(C(=O)N(Cc4cccc(N5CCCCC5=O)c4)c4ccccc43)[C@@H]2C)cc1`, for which the composite z-score in [1] was 1.54; in assay [5], 1.56; in assay [7] it was -0.0732; in assay [8], 0.296; in assay [9], 0.896; in assay [10], 0.214. The composite z-score in [11] was found to be 1.08; in assay [12], 0.176; in assay [13] it was 0.0883; in assay [15] it was 0.748; in [16], 0.845; in assay [17] it was 0.525. Moreover, the composite z-score in assay [18] stood at 1.16; in [19], 0.82; in assay [20], 0.861. The z-score is 2.01 (inactive) in assay [2]; -1.99 (inactive) in assay [3]; 2.68 (inactive) in assay [4]; 0.525 (inactive) in [6]; -2.37 (inactive) in [14].
For `COc1ccc(CCNC(=O)[C@@]2(Sc3ccc(C)cc3)CC(=O)N(Cc3cc(C(F)(F)F)cc(C(F)(F)F)c3)[C@@H]2c2ccc(CO)cc2I)cc1`, the composite z-score was 1.46 in [1]; 1.94 in assay [5]; -0.0208 in assay [7]; -0.299 in [8]; -0.0768 in assay [9]; -0.24 in [10]. Moreover, the composite z-score in assay [11] was 1.15; in [12] it was 0.277; in [13] it was 0.901; in assay [15], -0.447; in [16] it was -0.223; in assay [17] it was -1.06. Further, the composite z-score in [18] is -0.0666; in assay [19], -0.744; in assay [20], 0.533. For the same molecule, the z-score was -2.62 (inactive) in assay [2]; -3.09 (inactive) in [3]; 2.1 (inactive) in assay [4]; 0.152 (inactive) in assay [6]; -0.871 (inactive) in assay [14].
`C=CCOC(=O)[C@@H]1[C@H]2C(=O)O[C@H](c3ccccc3)[C@H](c3ccccc3)N2[C@H](c2ccc(OCCOC(=O)[C@H]3C[C@H]4C(=O)N[C@@H](CCCCNC(C)=O)C(=O)N4[C@H]3c3cccc(OCCO)c3)cc2)[C@@]12C(=O)Nc1ccc(I)cc12`: the composite z-score was 1.54 in assay [1]; 1.78 in assay [5]; -0.195 in assay [7]; 1.68 in [8]; 1.12 in assay [9]; -0.0882 in assay [10]. In addition, the composite z-score in assay [11] was determined as 1.52; in [12], 0.453; in assay [13], 0.182; in assay [15] it was 0.909; in [16], 1.32; in assay [17], 0.771. The composite z-score in assay [18] was found to be 1.23; in assay [19] it was 1.45; in assay [20] it was 0.124. The z-score in assay [2] was 1.71 (inactive); in assay [3], 1.38 (inactive); in assay [4] it was 3.9 (inactive); in [6] it was 0.136 (inactive); in assay [14], 0.357 (inactive).
